An excerpt weighted towards active compounds, which were near 2.4% of everything screened.
D2 ag-1: D2 dopamine receptor (human) agonism; P14416; HEK293 T-REx D2 cells, calcium flux agonist mode; activation, % at 2 µM; actives 0.53% (n = 340,000); AID 485358;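 active = activation over 3 SD above normal in the single-dose calcium agonist read, cut at about 30% in these data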; note: 0% is about no effect
Target sequence (P14416 whole entry, looked up): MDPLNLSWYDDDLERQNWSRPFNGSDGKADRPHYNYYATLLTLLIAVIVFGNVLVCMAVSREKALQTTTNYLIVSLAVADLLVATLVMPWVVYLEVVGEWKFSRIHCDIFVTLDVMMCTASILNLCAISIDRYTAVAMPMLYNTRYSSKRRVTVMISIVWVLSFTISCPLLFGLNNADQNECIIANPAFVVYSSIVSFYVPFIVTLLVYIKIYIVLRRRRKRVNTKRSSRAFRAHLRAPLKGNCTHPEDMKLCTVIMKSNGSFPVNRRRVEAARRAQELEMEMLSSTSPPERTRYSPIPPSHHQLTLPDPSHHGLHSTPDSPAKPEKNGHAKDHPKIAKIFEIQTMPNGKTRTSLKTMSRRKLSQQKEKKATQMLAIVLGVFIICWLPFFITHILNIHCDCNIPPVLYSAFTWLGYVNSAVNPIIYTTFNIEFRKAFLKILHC
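Agonism scored from kinetic calcium signal (1 read/sec, 180 s) following compound pin transfer, after a 10 s baseline. Cells: HEK293 Trex line expressing inducible D2 receptor coupled to calcium, dye-loaded after overnight culture at 30 C.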
D2 PAM-1: potentiates the human D2 dopamine receptor allosterically | potentiation, % (concentration not given with the values) | actives 0.23% (n = 360,000) | DiscoveRx D2 beta-arrestin cells, luminescence, 90 min; 100% = 57 uM dopamine signal | AID 624464 | P14416; in the data active = potentiation above about 50%
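PathHunter D2 cells, attached overnight at 37 deg C, received compound in DMSO plus dopamine at EC20 (50 nM final) for 90 min at 37 deg C. Beta-arrestin recruitment was read as luminescence after 1 h with detection reagent at ambient temperature.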
D2 ag-2: activates the human D2 dopamine receptor | P14416 | DiscoveRx PathHunter D2 beta-arrestin, luminescence, 90 min; 100% = 57 uM dopamine signal | activation, % (no concentration beside the values) | actives 0.084% (n = 360,000); in the data active = activation above about 40%
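Agonist mode: compounds alone added to overnight-plated D2 PathHunter cells for 90 min at 37 C, with 57 uM final dopamine (EC100) defining full response. Beta-arrestin recruitment detected by chemiluminescent reagent, read after 1 h at ambient temperature.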
D2 antag: antagonists of human D2 dopamine receptor | P14416 | HEK293 TREx D2 cells, calcium flux, dopamine EC80 | inhibition, % at 10 µM | actives 2% (n = 340,000); in the data active = inhibition above about 30%; inactive = below that, where a call was filed; note: 0% is about no effect
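Inhibition of EC80 dopamine-driven calcium flux, recorded kinetically, defines activity here; cells are a tetracycline-induced HEK293 T-REx line expressing force-coupled D2.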
D2 PAM-2: positively modulates the human D2 dopamine receptor allosterically; HEK293 T-REx D2, calcium flux, EC20 dopamine potentiation; potentiation, % at 10 µM; actives 0.34% (n = 340,000); AID 485347;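 active = potentiation over 3 SD above the plate norm, cut at about 30% in these data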; note: 0% is about no effect
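Using a no-wash calcium dye in inducible, force-coupled HEK293 Trex cells expressing D2, we tracked fluorescence each second for 180 s after compound, then for 180 s after EC20 dopamine to detect augmented signalling.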
Numbers without * were called inactive; ? = inconclusive; / = no result given.

SMILES	D2 ag-1	D2 PAM-1	D2 ag-2	D2 antag	D2 PAM-2
CN(Cc1ccc(F)cc1)C(=O)c1cc(COc2ccc(-n3cncn3)cc2)on1	0	67*	2	-10	2
O=C1CC(=O)Nc2cc(S(=O)(=O)Nc3ccc(Cl)c(C(F)(F)F)c3)ccc2N1	0	6	5	10	3
OCCN(CCO)c1nc(N2CCCCC2)c2nc(N(CCO)CCO)nc(N3CCCCC3)c2n1	42*	-7	8	22	-10
Cc1cc(C)cc(NC(=O)CN2CCN(c3ncccn3)CC2)c1	-1	-4	7	-2	5
O=C(Nc1ccccc1F)c1csc([C@@H]2C[C@H](O)[C@@H](CO)O2)n1	/	-2	-5	/	/
COc1cccc(-c2cnc3c(NC(C)=O)cc(-c4cccc(C(=O)NCCO)c4)cn23)c1	/	-7	5	/	/
Cc1cc(NC(=O)c2c(F)cccc2Cl)no1	-1	5	2	-17	31*
OCCN1CCN(Cc2ccc3ccccc3c2)CC1	0	-4	-6	-2	-12
Cc1ccc([N+](=O)[O-])cc1NC(=O)Nc1onc(C)c1C	-2	-56	-10	47*	-20
Cc1ccc2[nH]cc(C(c3ccccc3)c3cccs3)c2c1 (configuration not stated)	-1	/	/	/	-4
c1ccc(COc2ccc(OCCCCN3CCCCC3)cc2)cc1	0	-44	4	-15	-11
Cc1ccc2c(c1)NC(=O)C(CC(=O)NCCCN1CCN(c3cc(Cl)ccc3C)CC1)O2 (configuration not stated)	0	-8	1	53*	-28
COc1ccc(-c2[nH]c3ccccc3c2SCCNC(=O)c2ccc(S(=O)(=O)N(C)C)cc2)cc1	-2	/	/	/	8
COc1cc(/C=C2\SC(=S)N(NC(=O)c3ccc(O)cc3)C2=O)ccc1O	36*	-11	-1	-6	5
O=C1c2cccc3c([N+](=O)[O-])ccc(c23)C(=O)N1O	0	4	42*	27	-2
O=C(Cn1c(NCCO)nc2ccccc21)c1ccc([N+](=O)[O-])cc1	0	-3	14	30*	7
O=C(c1ccco1)N1CCN(Cc2c(F)cccc2Cl)CC1	/	-15	-2	/	/
COc1cccc(CNCc2c(C(=O)O)c(C)n(Cc3ccc(F)cc3Cl)c2C)c1OC	/	/	/	/	1
COc1ccc(C(=O)c2nccc3cc(OC)c(OC)cc23)cc1OC	0	94*	?	-16	15
O=C(Nc1nc2ccccc2n1CCN1CCCCC1)C1CCCCC1	-1	-10	-1	42*	-19
O=c1c2cc(NC(=S)NCCN3CCCCCC3)ccc2nc2n1CCCCC2	0	-16	-2	9	-17
Cc1ccc2oc(-c3cc(NC(=O)c4ncn[nH]4)ccc3O)nc2c1	1	3	-1	13	31*
CC(C)CN1CCN(Cc2cccn2-c2ccccn2)CC1CCO (configuration not stated)	2	-8	-3	9	8
Cc1ccc(Cn2c(CNC(=O)c3ccccc3Br)nc3cccnc32)cc1	0	/	/	/	-5
Cc1ccc(S(=O)(=O)c2nnn3c2nc(N(C)Cc2ccccc2)c2cc(Cl)ccc23)cc1C	0	/	/	/	-5
SMILES	D2 ag-1	D2 PAM-1	D2 ag-2	D2 antag	D2 PAM-2
Cc1ccc(Cl)cc1N1CCN(C(=O)CN2C(=O)COc3ccc(S(=O)(=O)N4CCC(C)CC4)cc32)CC1	/	/	/	/	6
Cc1oc(-c2ccc(F)cc2F)nc1CN1CCN(C(=O)c2ccco2)CC1	/	-11	0	/	/
Cc1ccc(C(=O)NCCSC(C)(C)C)cc1	0	-6	-2	3	-4
O=C1CC(c2ccccc2)CN1C(=O)c1cccnc1 (configuration not stated)	0	-8	-5	2	4
CC(=O)N1CCN(C(=O)CCc2nc3ccccc3c(=O)[nH]2)CC1	/	-9	-3	/	/
COc1ccc(C)cc1NC(=O)CSc1nnc(-c2cc3cccc(OC)c3o2)n1N	1	-25	-6	35*	-1
COc1ccc(CNC(=S)Nc2ccc(F)c(Cl)c2)cc1	2	-15	1	68*	7
COc1cccc(OC)c1OCCCCN1CCC(Cc2ccccc2)CC1	0	-22	0	76*	-27
COC(=O)c1ccc(-n2nnc(-c3nc(-c4ccc5c(c4)OCO5)no3)c2C)cc1	0	/	/	/	-7
COc1ccccc1NC(=O)NCC(=O)Nc1ccc(F)c(F)c1	/	-12	-2	/	/
CCOC(=O)c1c(Nc2ccccc2N)cc(C)nc1C	0	9	1	9	-1
CCOC(=O)c1ccc(NC(=O)c2nc[nH]c2C(=O)N2CCc3ccccc3C2)cc1	1	-9	-4	5	-13
COc1c(Br)cc(Br)cc1/C=N/NC(=O)c1cccnc1	-1	-1	-1	90*	-17
O=C(Nc1cc(C(F)(F)F)ccc1-n1cncn1)c1ccc(F)cc1Cl	0	-10	-1	35*	4
O=C(Nc1ccc(S(=O)(=O)Nc2ncccn2)cc1)c1cccc([N+](=O)[O-])c1	/	-9	-2	/	/
CSc1cccc(NS(=O)(=O)c2ccc3[nH]cc(C(=O)N4CCCC4)c(=O)c3c2)c1	0	/	/	/	11
COc1ccc(Cl)cc1NC(=O)c1noc2c1CCCC2	1	-4	-6	31*	18
CCOC(=O)C(=NCCCN(C)C)NNc1ccc(Br)cc1	0	-11	5	-1	2
CCOc1ccccc1NC(=O)NCc1ccc2c(c1)OCO2	-2	-34	-9	9	-12
c1ccc(Cc2cc[n+](Cc3ccccn3)cc2)cc1	0	-2	-2	42*	9
CCc1cccc(NC(=O)CCc2c(C)nc3c(-c4ccccc4)c(C)nn3c2C)c1	-2	/	/	/	7
Cc1cc(-c2ccc(C(C)C)c(S(=O)(=O)Nc3ccccn3)c2)on1	-1	-3	4	31*	-4
COc1ccc(OCC(O)CNC(=O)Nc2cc(F)ccc2C)cc1 (configuration not stated)	0	-32	-3	38*	9
Cn1c(=S)[nH]c2scc(-c3cccs3)c2c1=O	/	67*	14	/	/
CCOC(=O)C1(CCOc2ccccc2)CCN(Cc2ccc(O)c(OCC)c2)CC1	0	-26	8	39*	-14
COc1ccc(N(CC(=O)Nc2cccnc2)S(=O)(=O)c2ccccc2)cc1Cl	0	-8	-1	31*	-21
NC(N)=Nc1cc2ccccc2c2ccccc12	68*	/	/	38*	-20
